These results are taken from PubChem BioAssay AID743126 (The Scripps Research Institute Molecular Screening Center, 2013).

In all, about 370,000 compounds went through this assay and about 2,100 (0.57%) were called active. Shown is part of a subset that was picked to be rich in actives. A number with no mark means an inactive call.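 How the source made its calls: active means inhibition above mean plus 3 SD of compounds lying within the high and low control bounds (cut at about 19% in these data); inactive means the rest.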

This assay deals with Group 3 secretory phospholipase A2 (Homo sapiens) (UniProt Q9NZ20). The assay is described as follows: human group III sPLA2 inhibitors, primary screen, biochemical, QFRET, BODIPY PC-A2 liposome substrate (AID 743126).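 Further: 0% = median of test compound wells and 100% = no enzyme DMSO wells.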 The note with it: QFRET BODIPY PC-A2 liposome hydrolysis, fluorescence; at 12.2 µM; hits give high values.
Group 3 secretory phospholipase A2 (Homo sapiens), sequence (Q9NZ20 whole entry, looked up): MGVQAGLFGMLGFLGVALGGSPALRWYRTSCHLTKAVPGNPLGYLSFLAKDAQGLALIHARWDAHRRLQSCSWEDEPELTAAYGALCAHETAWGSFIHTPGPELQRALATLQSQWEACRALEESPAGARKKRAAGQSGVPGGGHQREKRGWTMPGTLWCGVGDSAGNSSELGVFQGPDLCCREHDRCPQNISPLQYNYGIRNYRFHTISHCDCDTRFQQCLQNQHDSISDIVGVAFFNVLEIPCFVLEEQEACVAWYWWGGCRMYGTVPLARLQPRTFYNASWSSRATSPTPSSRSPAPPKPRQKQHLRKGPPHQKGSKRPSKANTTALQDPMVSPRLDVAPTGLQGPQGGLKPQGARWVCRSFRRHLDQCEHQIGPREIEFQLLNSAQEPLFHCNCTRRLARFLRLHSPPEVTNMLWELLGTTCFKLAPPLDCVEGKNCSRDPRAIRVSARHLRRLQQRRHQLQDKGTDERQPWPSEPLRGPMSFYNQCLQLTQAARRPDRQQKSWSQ
Regarding `CCc1c(Nc2ccccc2C)nc(N)[nH]c1=O`, the inhibition (commonly the change of the read-out against control, counted positive when it falls) is 8.22%.

As to `CCOC(=O)C1CCN(C(=O)C(C)(C)NC(=O)Nc2ccccc2Cl)CC1`, the inhibition is 0.81%.

Consider `S=C(NNC(=S)NC1CC2CCC1C2)NC1CC2C=CC1C2` (stereo not given), for which the inhibition is 19.5% (active).

As for `COc1cc(NS(=O)(=O)c2ccc3ccccc3c2)c2ncccc2c1`, the inhibition is 23.8% (active).

For `Cc1ccc2[nH]c(C(=O)O)c(NC(=O)c3ccccc3[N+](=O)[O-])c2c1`, the inhibition was -10.3%.

For `COC(=O)c1ccccc1-n1cc(COC(=O)NCCc2ccccc2)nn1`, the inhibition was 6.94%.

As to `O=C(NCc1ccco1)C1CCCN(S(=O)(=O)c2ccc(Cl)s2)C1` (stereo not given), the inhibition is -7.36%.

In the case of `COc1cc2c(cc1OC)C(c1ccccc1Br)NC(=O)C2` (stereo not given), the inhibition is 13.2%.

For the compound `Cc1c(C(=O)N/N=C/c2ccccc2)[nH]c2c([N+](=O)[O-])cccc12`, the inhibition was 21.8% (active).

As to `Cc1ccc2c(c1)N(CC(=O)N1CCCc3ccccc31)C(=O)C(C)O2` (stereo not given), the inhibition is 0.55%.

With `COc1cc(OC)cc(C2=Cc3ccccc3C(CC(=O)c3ccco3)N2c2ccc(-c3cnc(OC)nc3)cc2)c1` (stereo not given), the inhibition is 20.3% (active).

With `COC(=O)[C@@]12CCCCC3=C1N(CCC3)C(=O)[C@H]2CC(=O)NCc1cccc2ccccc12`, the inhibition was -12%.

On to `COc1ccc(CSc2nnc(-c3cccc(C)c3)n2C)cc1`, for which the inhibition was 11.9%.

On to `O=C(OCC#CCSc1nnc(-c2ccco2)o1)c1ccc(F)cc1`, for which the inhibition is 1.02%.

For the compound `CCN(CC)C(=O)CSc1nc2ccccc2n1CC(=O)N1CCN(c2ccccc2OC)CC1`, the inhibition was 0.24%.

For the compound `COc1ccccc1-c1cnn2c(N3CCOCC3)cc(C)nc12`, the inhibition was 17.5%.

On to `COc1ccccc1OCCn1c(SCC(N)=O)nc2ccccc21`, for which the inhibition is 22.2% (active).

For `CC(C)(c1ccccc1)c1ccc(OCCN)cc1`, the inhibition was 23.6% (active).

As to `COc1ccc(Cn2cc(CN3[C@@H](CC(C)C)COc4cc(Br)ccc4S3(=O)=O)nn2)cc1`, the inhibition was 6.77%.

With `Cc1ccc(Nc2ccccc2N)cc1`, the inhibition was -1.96%.

In the case of `CC(=O)c1cc(-c2ccc3ccccc3c2)c(=O)n2c1CCC2`, the inhibition is -7.07%.

As for `O=C(OC12CC3CC(CC(C3)C1)C2)c1ccc(NCc2cc(O)ccc2O)cc1`, the inhibition is 42.5% (active).

As to `N#Cc1ccc(OC[C@@H](O)CN2CCC(C(O)(c3ccccc3)c3ccccc3)CC2)c(F)c1`, the inhibition was -15.8%.

In the case of `Brc1ccccc1C1N=C(c2ccccc2)NO1` (stereo not given), the inhibition is 9.79%.

Consider `Cc1c(C(C)c2ccccc2O)[nH]c2ccccc12` (stereo not given), for which the inhibition is -10.4%.

Take `Cc1cc(C)cc(NC(=O)N2CCC(N(C)CCC(C)C)CC2)c1`: the inhibition was 10.3%.

With `CN(C)CC(=O)N[C@@H]1C[C@@H]2O[C@H](CO)CC[C@@H]2O[C@@H]1CCc1ccc(C#Cc2ccccc2)cc1`, the inhibition is -19.5%.

`COCCn1c(SCC(=O)Nc2cc(Cl)ccc2OC)nc2c(c1=O)SC(C)C2` (stereo not given): the inhibition was -0.04%.

As to `CC(C)(C)c1cc2cccnc2n1Cc1cccc(F)c1`, the inhibition is 20.9% (active).

In the case of `O=C1CC[C@@H](COc2ccc3[nH]cc(-c4ccccc4)c3c2-c2ccccc2)N1`, the inhibition was -47.7%.

Consider `Cc1ccc2sc(NNC(=O)c3ccc4c(c3)OCCO4)nc2c1C`, for which the inhibition is 39.7% (active).

Regarding `Fc1ccccc1Cc1ccc(Cl)nn1`, the inhibition is 9.12%.

With `O=C(NNC(=S)NC(=O)c1cn(-c2ccccc2)nc1-c1ccccc1)c1ccncc1`, the inhibition was 19.6% (active).

Consider `COc1ccc(CCNC(=O)CSc2nc3c([nH]2)c(=O)n(C)c(=O)n3C)cc1`, for which the inhibition was 5.11%.

In the case of `C/C(=N\NC(=O)CSc1nc2ccccc2c(=O)n1-c1ccccc1C)c1cccs1`, the inhibition is 25.2% (active).

On to `CC(C)c1cc(N=O)cc(C(C)C)c1O`, for which the inhibition was -42.9%.

On to `CN(CC(=O)Nc1ccc(N2CCOCC2)cc1)CC(=O)Nc1ccccc1[N+](=O)[O-]`, for which the inhibition was 20.6% (active).

Turning to `C#CCNC(=O)C[C@H]1C[C@@]2(C(=O)OC)C(=C[C@H](C(C)C)O[C@@H]2C2CC2)N(Cc2ccco2)C1=O`, the inhibition was 3.7%.

Turning to `Cc1ccc(OCc2nnc(SC/C=C/c3ccccc3)n2Cc2ccco2)cc1`, the inhibition is -14.9%.

For the compound `CC(C)OC(=O)CC(=O)CC(O)c1cccc([N+](=O)[O-])c1` (stereo not given), the inhibition is -28%.

Consider `Cc1ccc(C)c(S(=O)(=O)Nc2cc(C)on2)c1`, for which the inhibition was 6.47%.

Take `CCCCNC(=O)C[C@H]1C[C@@]2(C(=O)OC)C(=C[C@H](COCc3ccccc3)O[C@@H]2C)N(Cc2ccc(Cl)cc2Cl)C1=O`: the inhibition is -3.1%.

For the compound `Cc1ccc(NC(=O)CN(C)Cc2ccc(F)cc2)c([N+](=O)[O-])c1`, the inhibition was -1.08%.

For `CCCCN1CCN(C(=O)c2ccc3c(c2)NC(=O)C(C)(C)O3)CC1`, the inhibition was 5.11%.

As to `CC(C)c1cc(C(=O)N/N=C/c2ccoc2)c(O)c(C(C)C)c1`, the inhibition was 22.1% (active).

For `COc1ccc(C(=O)NC(=S)NNC(=O)c2c(-c3ccccc3)noc2C)cc1`, the inhibition is 19.5% (active).

Turning to `COC(=O)[C@]12C[C@H](CC(=O)N3CCOCC3)C(=O)N(Cc3ccc(Cl)cc3Cl)C1=C[C@H](C(C)C)O[C@@H]2C1CC1`, the inhibition is -5.59%.

Consider `O=C(COc1ccc(S(=O)(=O)NCCc2ccccc2)cc1)N1CCCC1`, for which the inhibition was -5.12%.

As for `COc1cccc(CNCCc2c[nH]c3ccccc23)c1OCc1ccccc1F`, the inhibition is -6.09%.

As to `C=CCN1C(C(=O)OC)CN(Cc2cn(Cc3ccccc3)nn2)CCS1(=O)=O` (stereo not given), the inhibition was 1.48%.

In the case of `CC(C)(C)c1cc2cccnc2n1Cc1ccccc1`, the inhibition was 8.03%.

On to `CCOC(=O)[C@]12CCCCC/C=C\1N(Cc1ccc(OC)cc1)C(=O)[C@H]2CC(=O)NCc1ccc(C)o1`, for which the inhibition is -4.43%.

Regarding `CCCCNC(=O)c1ccc(-n2c(=S)[nH]c3ccccc3c2=O)cc1`, the inhibition is 4.64%.

For the compound `Nc1ccc2[nH]c(=S)sc2c1`, the inhibition was 1.91%.

On to `CN(C)Cc1cn(-c2ccc(-c3noc4c3C(=O)N(CC(=O)N3CCOCC3)CC4)cc2)nn1`, for which the inhibition is 1.51%.

As to `Cc1ccc(-n2c(SCC(=O)Nc3ccc(S(=O)(=O)Nc4nccs4)cc3)nnc2-c2cccnc2)cc1`, the inhibition is -21.7%.

Consider `CCCNC(=O)Nc1ccc2c(c1)C(=O)N(C)[C@H]1CC[C@H](CC(=O)NCC3CCCCC3)O[C@@H]1CO2`, for which the inhibition is -24.2%.

Consider `Cc1ccc(C(=O)Nc2nc(N)n(-c3ccccc3)n2)cc1`, for which the inhibition was 12.6%.

Regarding `Cc1cc(C(=O)Nc2ccc(C)c(S(=O)(=O)N3CCOCC3)c2)c2ccccc2n1`, the inhibition was -16.7%.

In the case of `CCOC12CC(C)(C)CC(C)(CC3=C1C(=O)CC(C)(C)C3)C2` (stereo not given), the inhibition is 24.1% (active).

Take `FC(F)(F)c1cccc(NC(=S)OC2CCC23CCC(c2ccccc2)CC3)c1` (stereo not given): the inhibition is -7.1%.

On to `Nc1[nH]c(C(=O)c2ccc(Br)cc2)c(-c2ccc3c(c2)OCO3)c1C(=O)NCCc1c[nH]c2ccccc12`, for which the inhibition is -43.9%.

Turning to `Cc1cccc(N(Cc2ccccc2)C(=O)c2cc(S(=O)(=O)N3CCOCC3)ccc2F)c1`, the inhibition is -1.09%.

With `CCOC(=O)NN1C(=O)c2ccccc2NC1c1cccc(O)c1` (stereo not given), the inhibition was -3.61%.

On to `COC1=C[C@H](C(=O)NCCNC(C)=O)[C@H](C)[C@@H](c2ccccc2)CC1=O`, for which the inhibition is -0.85%.

On to `CCCCCOc1ccc(CSC2=NCCN2)cc1[N+](=O)[O-]`, for which the inhibition was -1.57%.

In the case of `CCc1cc(C(c2ccccc2OC)N2CCOCC2)c(NC(=O)c2ccccc2)s1` (stereo not given), the inhibition is -10.3%.

For `CCOc1ccc(/C=N\NC(=O)c2c(C)nc3cc(C)ccn23)cc1`, the inhibition is 1.86%.

Regarding `COc1ccc(C(=O)NN2C(=O)C3C(c4ccccc4)C=CC(c4ccccc4)C3C2=O)cc1` (stereo not given), the inhibition was -36.3%.

`Cc1ccccc1CN1CCCCC(NC(=O)Nc2ccccc2F)C1=O` (stereo not given): the inhibition was 4.74%.

For the compound `O=C(CCc1c[nH]c2ccccc12)NCCOc1ccccc1`, the inhibition is -37%.

Consider `CCOC(=O)[C@]12CCCC3=C1N(CCC3)C(=O)[C@@H](CC(=O)NCc1cccs1)C2`, for which the inhibition was -0.88%.

With `CC(C)=C1C2CCC1C1C(=O)N(NC(=O)c3ccco3)C(=O)C21` (stereo not given), the inhibition is 0.15%.

As to `C=CCn1c(-c2ccc3[nH]c(C)c(C)c3c2)n[nH]c1=S`, the inhibition is -0.35%.

`O=C(COc1ccc(S(=O)(=O)NCc2ccccc2)cc1)N1CCOCC1`: the inhibition is 20.9% (active).

As for `CCCCn1c(N)c(N(CCOC)C(=O)CSCC(=O)Nc2cccc(C)c2)c(=O)[nH]c1=O`, the inhibition was 0.3%.

For `CCC(c1nnc(SCC(=O)NNC(=O)c2ccccc2)n1Cc1ccccc1)N(C)C` (stereo not given), the inhibition is -0.56%.

As for `CC(=O)N1CCN(c2ccccc2NC(=S)NC(=O)c2cc3ccccc3o2)CC1`, the inhibition was 3.86%.

Take `C=CCNc1scc(-c2ccccc2)[n+]1CC=C`: the inhibition was 20.2% (active).

On to `C=C(C)C#CC(Cc1ccccc1)N(CC1CC1)/C(N)=N/C(=O)OCc1ccccc1` (stereo not given), for which the inhibition is 7.88%.

Turning to `Cc1cc(NCCc2c[nH]c3ccccc23)ccc1Oc1cccnc1`, the inhibition was 24.1% (active).

In the case of `COC[C@@H]1CCCN1c1ccc2c(c1)O[C@H](C)CCN(C1CC1)S2(=O)=O`, the inhibition is -5.4%.

Turning to `CCOc1ccc(Br)cc1S(=O)(=O)N1CCC(C(=O)O)CC1`, the inhibition is 5.01%.

Regarding `COC(=O)c1cccnc1NC(=S)NC(C)C`, the inhibition was 11.5%.

Consider `CCC(=O)OCCCN1C(=O)CCC12CCC(c1ccccc1)CC2` (stereo not given), for which the inhibition was -0.68%.

For the compound `CCOc1ccc(N2CC(C(=O)NCc3ccccn3)CC2=O)cc1` (stereo not given), the inhibition is 0.93%.

On to `Cc1ccc(C(=O)CSc2nc3ccccc3c(=O)n2N)o1`, for which the inhibition is -0.69%.

Consider `CCCC1CCC2(CCCN2CCOC(=O)NCc2ccccc2)CC1` (stereo not given), for which the inhibition was 0.68%.

Consider `CC(Oc1ccc2ccccc2c1)C(=O)NNC(=S)NC(=O)c1ccco1` (stereo not given), for which the inhibition was 20% (active).

Consider `Nc1[nH]c(/C=C2/CCCCC2n2[nH]c(=O)n(-c3ccccc3)c2=O)c(Cc2ccccc2)[n+]1Cc1ccccc1` (stereo not given), for which the inhibition was -5.57%.

For `COc1ccc(C2Nc3ccccc3C(=O)N2Cc2cccs2)cc1COc1c(C)cccc1C` (stereo not given), the inhibition was 4.57%.

`O=C1C(=O)N(Cc2ccc(-c3ccsc3)cc2)c2ccc(OC(F)(F)F)cc21`: the inhibition was 26% (active).

As to `C=CCN(C)CC#Cc1ccccc1`, the inhibition is 6.96%.

Regarding `CCOC(=O)[C@@]12CCC3=C1N(CCC3)C(=O)[C@H](CC(=O)N1CCN(C(=O)c3ccco3)CC1)C2`, the inhibition was 8.67%.

Take `C=CCN1[C@H](CC(C)C)COc2cccc(N3CCCC3)c2S1(=O)=O`: the inhibition is 10%.

For `O=C(CNS(=O)(=O)c1ccccc1F)N1CCN(c2ccccn2)CC1`, the inhibition is 5.26%.

As to `COc1ccc(CCNC(=O)CCC(=O)NC2CCCCC2)cc1OC`, the inhibition was 3.45%.

As to `O=C(NCC(=O)N1CCN(c2ncc(C(F)(F)F)cc2Cl)CC1)c1ccc(Br)o1`, the inhibition was -1.88%.

With `O=C(NNC(=S)Nc1ccc(F)cc1)[C@H]1C[C@@H]1c1ccccc1`, the inhibition is 24% (active).

Regarding `CC(C)(C)NC(=O)Cn1c(SCC(=O)Nc2nccs2)nc2ccccc21`, the inhibition is 3.98%.
